These results are taken from PubChem BioAssay (EPA / NIEHS).

The target of assay [1] is Bile acid receptor (Homo sapiens) (UniProt Q96RI1). Put plainly: ATG_IR1_CIS: Attagene CIS-FACTORIAL HepG2 Assay for human Nuclear Receptor Subfamily 1 Group H Member 4 (NR1H4), IR1 submotif (AID 2282946). Particulars: IR1 reporter transcription, actives raise or lower the signal. Put shortly:
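Fluorescence of capillary-separated, HpaI-digested RT-PCR reporter products gave IR1-element mRNA induction in HepG2 cells 24 h after dosing. Endogenous transcription factors drove the cis-regulated reporters; activity was fitted bidirectionally against DMSO.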

The nature of assay [2]: ATG_GRE_CIS: Attagene CIS-FACTORIAL HepG2 Assay for human Glucocorticoid Response Elements (GRE) (AID 2282947). Particulars: HepG2 GRE cis-reporter, Attagene multiplex mRNA; actives raise or lower the signal. The essentials: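 Read-out: fluorescent reporter-transcript fragments separated by capillary electrophoresis after RT-PCR. Transiently transfected HepG2 cells carrying cis-element-driven reporter units were dosed for 24 h; gain or loss of signal fitted against DMSO control.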

The nature of assay [3]: ATG_ISRE_CIS: Attagene CIS-FACTORIAL HepG2 Assay for human Interferon Regulatory Factor 1 (IRF1) binding to an Interferon-Stimulated Response Element (ISRE) (AID 2282948). The conditions noted are these: HepG2 ISRE cis-reporter (Attagene), mRNA transcription readout; actives raise or lower the signal. The essentials: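 Endogenous transcription factor activity read as reporter transcript abundance via RT-PCR and capillary electrophoresis. HepG2 cells transiently transfected, 24 h chemical exposure. Gain or loss fitted against DMSO baseline.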

A short description of assay [4]: ATG_M_32_CIS: Attagene CIS-FACTORIAL HepG2 Assay for M32 Transcription Factor (Internal Marker) (AID 2282949).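 Note: background control marker of the multiplexed CIS panel rather than a real target.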 Particulars: HepG2 Attagene cis-factorial M32 reporter, mRNA; actives raise or lower the signal. Put shortly: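 Using DMSO as baseline, bidirectional curve fits were applied to reporter mRNA signals. These came from transiently transfected HepG2 cells exposed for 24 h, with RNA analysed by RT-PCR, FAM primer extension, HpaI digestion and CE.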

Assay [5] in a line: ATG_M_06_CIS: Attagene CIS-FACTORIAL HepG2 Assay for M06 Transcription Factor (Internal Marker) (AID 2282950). The conditions noted are these: HepG2 Attagene CIS-FACTORIAL M06 internal marker reporter; actives raise or lower the signal. Put shortly: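 One of many multiplexed endpoints: HepG2 reporter mRNA after 24 h dosing, detected by RT-PCR and capillary electrophoresis fluorescence; gain or loss of signal analysed against DMSO.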

Assay [6] addresses Hypoxia-inducible factor 1-alpha (Homo sapiens) (UniProt Q16665). The assay can be described thus: ATG_HIF1a_CIS: Attagene CIS-FACTORIAL HepG2 Assay for human Hypoxia Inducible Factor 1 (HIF1A) (AID 2282951). Particulars: HepG2 Attagene cis-factorial HIF1a reporter transcription; actives raise or lower the signal. The essentials: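 In this multiplexed cell assay, HepG2 cells bearing transfected cis reporters are dosed for 24 h and reporter mRNA is read by RT-PCR plus capillary electrophoresis; signal increases and decreases are both scored against DMSO.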

The target of assay [7] is Hepatocyte nuclear factor 6 (Homo sapiens) (UniProt Q9UBC0). The assay can be described thus: ATG_HNF6_CIS: Attagene CIS-FACTORIAL HepG2 Assay for human Hepatocyte Nuclear Factor 6 (HNF6) (AID 2282952). Particulars: HepG2 Attagene cis-factorial HNF6 reporter transcription; actives raise or lower the signal. The essentials:
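Activity values derive from bidirectional fitting against DMSO of reporter mRNA levels, measured by capillary electrophoresis of labelled RT-PCR products from HepG2 cells exposed 24 h.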

The target in assay [8] is Heat shock factor protein 1 (Homo sapiens) (UniProt Q00613). The assay can be described thus: ATG_HSE_CIS: Attagene CIS-FACTORIAL HepG2 Assay for human Heat Shock Transcription Factor 1 (HSE) (AID 2282953). Particulars: HepG2 HSE cis-reporter, Attagene RNA transcription; actives raise or lower the signal. Put shortly:
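Using HepG2 with transfected cis-driven reporter constructs, compound effects on endogenous factor activity are scored as reporter mRNA change at 24 h. Detection: RT-PCR, HpaI digestion, capillary electrophoresis; bidirectional fitting to DMSO.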

Assay [9] in a line: ATG_MRE_CIS: Attagene CIS-FACTORIAL HepG2 Assay for human Metal Responsive Element (MRE) (AID 2282954). Particulars: HepG2 MRE cis-reporter transcription, Attagene multiplex; actives raise or lower the signal. Put shortly:
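RT-PCR/capillary electrophoresis readout of reporter mRNA, 24 h post-dosing, in HepG2 cells transfected with multiplexed cis-regulated reporter constructs. Gain or loss of signal fitted bidirectionally against DMSO baseline.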

Assay [10] in a line: ATG_PBREM_CIS: Attagene CIS-FACTORIAL HepG2 Assay for human Phenobarbital-responsive Enhancer Module (PBREM) (AID 2282955). Particulars: HepG2 PBREM cis-reporter, Attagene multiplexed transcription; actives raise or lower the signal. Put shortly: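 After a 24 h incubation with test chemical, transfected HepG2 cells yield total RNA; reporter-specific RT-PCR products are fluorescently labelled, HpaI-digested and resolved by capillary electrophoresis against ROX size standards.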

For assay [11], the target named is Paired box protein Pax-6 (Homo sapiens) (UniProt P26367). The assay can be described thus: ATG_Pax6_CIS: Attagene CIS-FACTORIAL HepG2 Assay for human Paired Box 6 (PAX6) (AID 2282956). The conditions noted are these: HepG2 CIS-FACTORIAL PAX6 reporter transcription, RNA readout; actives raise or lower the signal. Put shortly: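 Read-out is reporter transcript level, measured by RT-PCR with fluorescent primer extension and capillary electrophoresis after 24 h dosing of transfected HepG2 cells. Activity in either direction fitted relative to DMSO control.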
Paired box protein Pax-6 (Homo sapiens), sequence (P26367 whole entry, looked up): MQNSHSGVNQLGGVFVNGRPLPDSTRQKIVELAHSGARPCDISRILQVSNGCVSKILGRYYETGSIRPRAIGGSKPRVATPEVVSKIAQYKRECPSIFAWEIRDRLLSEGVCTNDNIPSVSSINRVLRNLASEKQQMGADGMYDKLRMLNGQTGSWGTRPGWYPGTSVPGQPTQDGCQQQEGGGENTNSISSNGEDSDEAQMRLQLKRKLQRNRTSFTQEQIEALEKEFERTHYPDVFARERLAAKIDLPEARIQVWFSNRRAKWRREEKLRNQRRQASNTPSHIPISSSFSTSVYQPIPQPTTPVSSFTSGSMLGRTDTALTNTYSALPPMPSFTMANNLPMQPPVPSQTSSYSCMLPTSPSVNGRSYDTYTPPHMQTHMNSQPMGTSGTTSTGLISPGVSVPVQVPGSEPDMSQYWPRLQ

Assay [12] is described as follows: ATG_PXRE_CIS: Attagene CIS-FACTORIAL HepG2 Assay for human Pregnane X Receptor Element (PXRE) (AID 2282957). Particulars: HepG2 Attagene CIS-FACTORIAL PXRE reporter, mRNA; actives raise or lower the signal. Put shortly: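 Fluorescent capillary electrophoresis of amplified reporter cDNA gave the signal, collected 24 h after dosing HepG2 cells that held transfected cis-element reporter constructs.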

A short description of assay [13]: ATG_PPRE_CIS: Attagene CIS-FACTORIAL HepG2 Assay for human Peroxisome Proliferator-activated Response Element (PPRE) (AID 2282958). Particulars: HepG2 PPRE cis-element reporter, Attagene transcription factor profiling; actives raise or lower the signal. The essentials:
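Multiplexed reporter transcription units under cis-regulatory promoters were transfected into HepG2 cells to capture endogenous factor activity. A 24 h incubation preceded RNA isolation and fluorescent RT-PCR fragment analysis.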

Assay [14] in a line: ATG_RORE_CIS: Attagene CIS-FACTORIAL HepG2 Assay for human RAR-related Orphan Receptor Element (RORE) (AID 2282959). The conditions noted are these: HepG2 Attagene cis-factorial RORE reporter, mRNA; actives raise or lower the signal. The essentials:
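Fluorescence intensity of reporter-specific cDNA fragments, separated by capillary electrophoresis, gives the signal. Source: HepG2 liver cells transiently transfected with cis-element reporters and exposed 24 h; DMSO-normalized bidirectional fit.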

Assay [15] in a line: ATG_Sox_CIS: Attagene CIS-FACTORIAL HepG2 Assay for human SRY-box transcription factor (SOX) (AID 2282960). The conditions noted are these: HepG2 Attagene cis-factorial SOX reporter, mRNA; actives raise or lower the signal. The essentials: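 After 24 h of chemical treatment, transfected HepG2 reporter cells are lysed for total RNA. Transcript levels come from RT-PCR with labelled primer extension and capillary electrophoresis, analysed bidirectionally versus DMSO.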

Assay [16] deals with Transcription factor Sp1 (Homo sapiens) (UniProt P08047). The assay can be described thus: ATG_Sp1_CIS: Attagene CIS-FACTORIAL HepG2 Assay for human Specificity Protein 1 (Sp1) (AID 2282961). The conditions noted are these: HepG2 Sp1 cis-reporter transcription, actives raise or lower the signal. Put shortly: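 Sp1-driven reporter mRNA, read as capillary electrophoresis fluorescence after RT-PCR, in transiently transfected HepG2 cells dosed for 24 h; signal change in either direction relative to DMSO.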
Transcription factor Sp1 (Homo sapiens), sequence (P08047 whole entry, looked up): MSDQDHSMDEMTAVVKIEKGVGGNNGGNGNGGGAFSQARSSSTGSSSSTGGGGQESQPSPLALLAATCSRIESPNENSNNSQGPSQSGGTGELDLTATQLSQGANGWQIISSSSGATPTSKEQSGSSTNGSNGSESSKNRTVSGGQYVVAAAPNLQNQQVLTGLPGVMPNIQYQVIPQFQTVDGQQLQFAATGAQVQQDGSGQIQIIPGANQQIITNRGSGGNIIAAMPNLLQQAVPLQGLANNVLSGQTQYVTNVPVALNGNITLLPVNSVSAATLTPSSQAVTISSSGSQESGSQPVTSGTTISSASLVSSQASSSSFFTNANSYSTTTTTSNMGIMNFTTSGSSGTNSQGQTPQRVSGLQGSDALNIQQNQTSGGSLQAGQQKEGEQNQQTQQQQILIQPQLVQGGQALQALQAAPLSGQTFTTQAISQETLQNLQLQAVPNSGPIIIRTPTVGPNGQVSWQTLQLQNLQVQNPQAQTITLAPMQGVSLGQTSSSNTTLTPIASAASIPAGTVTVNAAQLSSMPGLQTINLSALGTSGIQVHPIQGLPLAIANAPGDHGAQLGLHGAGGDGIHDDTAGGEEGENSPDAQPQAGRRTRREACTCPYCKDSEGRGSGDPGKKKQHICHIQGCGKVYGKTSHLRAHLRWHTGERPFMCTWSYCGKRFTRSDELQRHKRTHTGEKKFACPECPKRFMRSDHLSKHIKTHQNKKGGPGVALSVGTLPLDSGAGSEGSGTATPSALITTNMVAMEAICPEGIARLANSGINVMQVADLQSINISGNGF

In assay [17] the target is Signal transducer and activator of transcription 3 (Homo sapiens) (UniProt P40763). The assay can be described thus: ATG_STAT3_CIS: Attagene CIS-FACTORIAL HepG2 Assay for human Signal Transducer and Activator of Transcription 3 (STAT3) (AID 2282963). Particulars: HepG2, Attagene cis-factorial STAT3 reporter transcription; actives raise or lower the signal. The essentials: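 Readout: fluorescent reporter mRNA fragments resolved by capillary electrophoresis. Setup: HepG2 transfected with MRTUs reporting endogenous transcription-factor activity, dosed 24 h. Gain or loss of signal fitted bidirectionally against DMSO control.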
Signal transducer and activator of transcription 3 (Homo sapiens), sequence (P40763 whole entry, looked up, the tested form may be a part): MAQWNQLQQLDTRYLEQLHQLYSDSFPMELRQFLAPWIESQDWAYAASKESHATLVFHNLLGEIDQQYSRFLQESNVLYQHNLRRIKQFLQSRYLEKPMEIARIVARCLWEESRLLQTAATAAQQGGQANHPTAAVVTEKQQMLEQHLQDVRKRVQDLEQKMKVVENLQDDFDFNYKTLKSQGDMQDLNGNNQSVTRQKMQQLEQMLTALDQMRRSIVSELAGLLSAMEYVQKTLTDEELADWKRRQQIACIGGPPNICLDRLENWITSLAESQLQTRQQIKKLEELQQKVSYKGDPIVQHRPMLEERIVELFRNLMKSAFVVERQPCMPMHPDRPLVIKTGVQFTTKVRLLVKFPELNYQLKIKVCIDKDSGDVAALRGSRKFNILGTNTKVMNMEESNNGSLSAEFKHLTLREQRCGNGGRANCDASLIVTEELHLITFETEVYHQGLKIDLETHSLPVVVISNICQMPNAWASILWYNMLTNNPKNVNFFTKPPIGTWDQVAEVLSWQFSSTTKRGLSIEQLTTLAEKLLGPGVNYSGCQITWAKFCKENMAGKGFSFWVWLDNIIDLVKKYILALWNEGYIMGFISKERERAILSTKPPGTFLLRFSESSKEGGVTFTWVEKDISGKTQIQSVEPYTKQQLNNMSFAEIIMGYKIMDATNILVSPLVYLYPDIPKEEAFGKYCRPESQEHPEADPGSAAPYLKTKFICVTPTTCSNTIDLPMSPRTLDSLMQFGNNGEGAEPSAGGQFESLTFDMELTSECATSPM

A short description of assay [18]: ATG_TA_CIS: Attagene CIS-FACTORIAL HepG2 Assay for human TA Basal Promoter (AID 2282964). The conditions noted are these: HepG2 Attagene CIS-factorial TA basal promoter reporter; actives raise or lower the signal. Put shortly: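 Transient MRTU transfection of HepG2 preceded 24 h compound exposure. Reporter mRNA levels were then read by RT-PCR with capillary electrophoresis, and this background-control endpoint was fitted bidirectionally to DMSO.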

A short description of assay [19]: ATG_TCF_b_cat_CIS: Attagene CIS-FACTORIAL HepG2 Assay for human T-Cell-Factor with beta-catenin (TCF/b-cat) (AID 2282965). The conditions noted are these: HepG2 TCF/beta-catenin cis-reporter transcription, actives raise or lower the signal. The essentials:
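Cells of the HepG2 line carry transiently transfected reporter units whose promoters respond to endogenous factors. Twenty-four hours post-dosing, reporter mRNA induction is measured by fluorescent RT-PCR and capillary electrophoresis, with DMSO as baseline.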

Assay [20] in a line: ATG_SREBP_CIS: Attagene CIS-FACTORIAL HepG2 Assay for human Sterol Regulatory Element Binding (SREBP) (AID 2282962). The conditions noted are these: HepG2 Attagene cis-factorial SREBP reporter, mRNA; actives raise or lower the signal. The essentials:
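Endogenous SREBP activity read as cis-element-driven reporter transcript in transiently transfected HepG2, 24 h post-dosing; quantified via RT-PCR plus capillary electrophoresis of fluorescent fragments. Gain or loss of signal fitted relative to DMSO baseline.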

Molecules are shown by their SMILES. Active and inactive are the calls of the source. Rule for the calls: active = hit-call score of the fitted dose curve at least 0.9, where 1 is the maximum; inactive = score below 0.9.

Bile acid receptor (Homo sapiens), sequence (Q96RI1 whole entry, looked up): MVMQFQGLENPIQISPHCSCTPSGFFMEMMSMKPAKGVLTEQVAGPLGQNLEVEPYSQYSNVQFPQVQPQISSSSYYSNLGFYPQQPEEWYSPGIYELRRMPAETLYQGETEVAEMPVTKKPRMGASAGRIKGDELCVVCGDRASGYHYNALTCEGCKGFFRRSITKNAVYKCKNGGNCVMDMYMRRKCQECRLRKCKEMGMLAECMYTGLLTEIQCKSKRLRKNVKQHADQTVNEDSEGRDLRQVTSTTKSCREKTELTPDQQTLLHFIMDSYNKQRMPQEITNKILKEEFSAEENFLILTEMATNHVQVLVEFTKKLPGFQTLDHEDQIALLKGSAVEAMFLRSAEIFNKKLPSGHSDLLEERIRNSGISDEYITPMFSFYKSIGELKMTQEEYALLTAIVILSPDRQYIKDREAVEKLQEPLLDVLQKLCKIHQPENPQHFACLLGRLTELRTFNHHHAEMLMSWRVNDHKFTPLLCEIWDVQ
Hypoxia-inducible factor 1-alpha (Homo sapiens), sequence (Q16665 whole entry, looked up): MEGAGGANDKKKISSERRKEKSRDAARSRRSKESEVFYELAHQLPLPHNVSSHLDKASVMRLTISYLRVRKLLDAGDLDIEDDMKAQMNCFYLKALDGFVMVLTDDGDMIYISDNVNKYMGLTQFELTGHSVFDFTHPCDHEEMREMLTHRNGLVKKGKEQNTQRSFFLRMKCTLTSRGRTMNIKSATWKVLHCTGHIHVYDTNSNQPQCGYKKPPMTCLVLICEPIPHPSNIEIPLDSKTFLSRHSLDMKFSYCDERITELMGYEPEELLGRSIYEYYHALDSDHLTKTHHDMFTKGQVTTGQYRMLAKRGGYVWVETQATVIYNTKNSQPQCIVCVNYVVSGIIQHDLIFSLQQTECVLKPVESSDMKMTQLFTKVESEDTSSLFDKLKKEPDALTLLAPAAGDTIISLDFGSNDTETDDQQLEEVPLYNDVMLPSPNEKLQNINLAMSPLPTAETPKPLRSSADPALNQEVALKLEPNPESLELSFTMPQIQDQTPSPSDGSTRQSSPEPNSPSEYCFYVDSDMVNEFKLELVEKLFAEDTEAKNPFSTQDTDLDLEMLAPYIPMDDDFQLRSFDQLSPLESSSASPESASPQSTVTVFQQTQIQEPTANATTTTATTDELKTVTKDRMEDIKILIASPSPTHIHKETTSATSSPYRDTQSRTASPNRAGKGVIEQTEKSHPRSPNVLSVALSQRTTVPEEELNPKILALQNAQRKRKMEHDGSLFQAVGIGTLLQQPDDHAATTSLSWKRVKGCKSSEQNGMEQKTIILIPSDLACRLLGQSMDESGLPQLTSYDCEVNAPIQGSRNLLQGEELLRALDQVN
Heat shock factor protein 1 (Homo sapiens), sequence (Q00613 whole entry, looked up): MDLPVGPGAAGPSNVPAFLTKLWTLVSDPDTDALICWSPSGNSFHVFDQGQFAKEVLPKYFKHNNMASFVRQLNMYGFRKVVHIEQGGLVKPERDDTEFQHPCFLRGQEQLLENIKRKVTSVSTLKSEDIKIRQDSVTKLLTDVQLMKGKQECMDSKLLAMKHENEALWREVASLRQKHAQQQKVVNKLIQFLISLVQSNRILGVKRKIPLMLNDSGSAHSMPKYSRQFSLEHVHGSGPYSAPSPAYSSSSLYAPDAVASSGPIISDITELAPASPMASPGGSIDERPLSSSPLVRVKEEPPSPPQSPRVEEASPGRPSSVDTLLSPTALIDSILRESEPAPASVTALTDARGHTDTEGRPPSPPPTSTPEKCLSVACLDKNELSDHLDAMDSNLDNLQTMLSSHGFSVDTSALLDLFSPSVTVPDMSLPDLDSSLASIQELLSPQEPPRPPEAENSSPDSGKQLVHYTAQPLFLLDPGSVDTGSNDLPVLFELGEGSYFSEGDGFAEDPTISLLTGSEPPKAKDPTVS
Hepatocyte nuclear factor 6 (Homo sapiens), sequence (Q9UBC0 whole entry, looked up): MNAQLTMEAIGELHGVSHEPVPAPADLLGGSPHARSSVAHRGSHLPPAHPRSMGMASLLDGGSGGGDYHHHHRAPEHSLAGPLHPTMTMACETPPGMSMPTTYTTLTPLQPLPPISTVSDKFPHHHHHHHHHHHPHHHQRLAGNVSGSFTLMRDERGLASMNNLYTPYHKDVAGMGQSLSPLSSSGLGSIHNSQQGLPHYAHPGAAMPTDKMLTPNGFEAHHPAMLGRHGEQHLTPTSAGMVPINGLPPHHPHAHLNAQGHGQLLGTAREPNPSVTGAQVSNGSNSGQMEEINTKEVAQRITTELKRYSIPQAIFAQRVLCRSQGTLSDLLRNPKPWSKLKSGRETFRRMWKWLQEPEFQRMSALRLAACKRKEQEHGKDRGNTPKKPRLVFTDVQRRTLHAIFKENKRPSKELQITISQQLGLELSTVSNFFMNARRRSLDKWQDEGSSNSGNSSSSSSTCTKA

As usually defined, the AC50 is the concentration at which the activity in the assay is half-maximal. As to `CCC(C)c1cc([N+](=O)[O-])cc([N+](=O)[O-])c1OC(=O)OC(C)C` (stereo unspecified), the AC50 was 27.4 µM (active) in [1]; 24.3 µM (active) in assay [3]; 49.2 µM (active) in [4]; 26.6 µM (active) in [8]; 34.8 µM (active) in assay [9]; 25.9 µM (active) in [11]. Besides, the results for the AC50 in [12], in [15] and in assay [17] were 0.731 µM (active), 25.3 µM (active) and 100 µM (active), respectively. The outcome in assay [2], in assay [5], in [6], in [7], in assay [10] and in assay [13] was inactive. Besides, the outcome in [14], in [16], in assay [18] and in assay [19] was inactive.
As to `CCCC[P+](CCCC)(CCCC)CCCC`, the compound was called inactive in assay [1], in [2], in [3], in assay [4], in [5] and in assay [6]. Moreover, the compound was called inactive in assay [7], in [8], in assay [9], in assay [10], in assay [11] and in [12]. Besides, the call in [13], in assay [14], in [15], in assay [16], in assay [20] and in [17] was inactive. Also, the call in assay [18] and in assay [19] was inactive.
Regarding `CSc1c(Cl)c(Cl)c(Cl)c(Cl)c1Cl`, the AC50 is 5.76 µM (active) in [1]; 27.9 µM (active) in assay [3]; 100 µM (active) in assay [9]; 100 µM (active) in [11]; 2.94 µM (active) in assay [12]; 72.8 µM (active) in [16]. For the same compound, the AC50 in [20] is 135 µM (active); in assay [19], 50.3 µM (active). Moreover, the result in assay [2], in assay [4], in [5], in [6], in assay [7] and in [8] was inactive. Besides, the outcome in [10], in [14], in assay [15], in [17] and in assay [18] was inactive.
`NCC1CCCC(CN)C1` (stereo unspecified): the result in [1], in [2], in assay [3], in [4], in assay [5] and in assay [6] was inactive. Moreover, the outcome in assay [7], in [8], in assay [9], in assay [10], in assay [11] and in assay [12] was inactive. In addition, the outcome in assay [13], in [15], in assay [16], in [20], in [17] and in assay [18] was inactive.
